Common to all, as to assay: DAPPL (digital affinity profiling via proximity ligation, sequencing); 10 mM Tris-HCl pH 7.5, 50 mM NaCl, 1 mM DTT, 4% glycerol, room temperature, 30 min; GST-TFs on glutathione beads, 16-mer random dsDNA library, 0.1% formaldehyde crosslink after washing; high values mean tight binding
Common to all, as to conditions: protein: recombinant; tags: N-terminal GST; dsDNA, one strand shown

For one assay, the target named is T1, FLI1 (Homo sapiens, UniProt Q01543 1-452).
T1 sequence: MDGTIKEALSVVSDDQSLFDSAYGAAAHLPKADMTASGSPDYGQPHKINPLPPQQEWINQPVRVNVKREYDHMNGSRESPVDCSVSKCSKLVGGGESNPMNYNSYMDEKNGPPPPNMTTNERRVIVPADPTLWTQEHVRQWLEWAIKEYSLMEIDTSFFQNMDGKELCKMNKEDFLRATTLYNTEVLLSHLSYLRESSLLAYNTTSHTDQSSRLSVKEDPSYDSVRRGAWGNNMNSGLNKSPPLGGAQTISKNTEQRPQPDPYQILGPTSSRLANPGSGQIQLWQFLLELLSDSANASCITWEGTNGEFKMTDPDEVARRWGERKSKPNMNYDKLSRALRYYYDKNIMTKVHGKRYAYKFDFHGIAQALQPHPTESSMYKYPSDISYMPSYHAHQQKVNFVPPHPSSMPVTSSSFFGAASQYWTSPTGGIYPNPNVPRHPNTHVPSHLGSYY
An outline of the steps: (§1)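 Human transcription factors fused to GST were expressed in yeast, captured on glutathione beads, given DNA barcodes and pooled with a GST-only negative control. Pools were incubated with 200 nmole of a 16-mer random double-stranded DNA library in Tris/NaCl/DTT/glycerol buffer at room temperature for 30 min. They were then washed, crosslinked with 0.1% formaldehyde, proximity-ligated (BsaI/T4 ligase, 1 h, 37 °C), PCR-amplified and sequenced on an Illumina NextSeq500. Binding signal is each 6-mer's read frequency for a factor divided by its frequency for the GST control.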

The next assay deals with T2, ELK1 (Homo sapiens, UniProt P19419 1-428).
T2 sequence: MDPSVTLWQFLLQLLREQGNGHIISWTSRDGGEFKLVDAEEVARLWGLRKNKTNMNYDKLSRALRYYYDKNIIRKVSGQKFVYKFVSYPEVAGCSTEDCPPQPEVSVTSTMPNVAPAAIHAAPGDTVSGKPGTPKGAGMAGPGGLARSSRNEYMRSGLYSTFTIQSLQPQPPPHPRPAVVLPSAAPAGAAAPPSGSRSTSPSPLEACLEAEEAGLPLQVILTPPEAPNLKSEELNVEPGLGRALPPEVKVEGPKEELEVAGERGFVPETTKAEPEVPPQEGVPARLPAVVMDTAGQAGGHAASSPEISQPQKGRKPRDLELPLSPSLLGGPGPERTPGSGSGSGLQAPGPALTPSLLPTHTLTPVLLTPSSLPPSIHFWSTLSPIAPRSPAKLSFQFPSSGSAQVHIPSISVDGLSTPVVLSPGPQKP
The essentials:
as §1

Another assay deals with T3, GABPA (Homo sapiens, UniProt Q06546 1-454).
T3 sequence: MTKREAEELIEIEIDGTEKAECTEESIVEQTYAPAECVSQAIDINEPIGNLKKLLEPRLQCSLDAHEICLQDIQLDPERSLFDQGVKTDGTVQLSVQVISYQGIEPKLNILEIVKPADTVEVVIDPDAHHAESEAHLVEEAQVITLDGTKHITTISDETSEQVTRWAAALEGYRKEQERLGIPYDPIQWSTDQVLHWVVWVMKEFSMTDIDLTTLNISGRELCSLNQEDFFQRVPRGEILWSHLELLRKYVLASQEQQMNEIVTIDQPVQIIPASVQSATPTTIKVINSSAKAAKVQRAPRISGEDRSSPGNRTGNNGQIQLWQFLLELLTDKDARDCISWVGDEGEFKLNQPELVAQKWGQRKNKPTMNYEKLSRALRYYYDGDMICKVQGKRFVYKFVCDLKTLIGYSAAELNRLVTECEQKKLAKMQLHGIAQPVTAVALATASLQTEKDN
The essentials: as §1

A further assay deals with T4, ERG (Homo sapiens, UniProt P11308 1-479).
T4 sequence: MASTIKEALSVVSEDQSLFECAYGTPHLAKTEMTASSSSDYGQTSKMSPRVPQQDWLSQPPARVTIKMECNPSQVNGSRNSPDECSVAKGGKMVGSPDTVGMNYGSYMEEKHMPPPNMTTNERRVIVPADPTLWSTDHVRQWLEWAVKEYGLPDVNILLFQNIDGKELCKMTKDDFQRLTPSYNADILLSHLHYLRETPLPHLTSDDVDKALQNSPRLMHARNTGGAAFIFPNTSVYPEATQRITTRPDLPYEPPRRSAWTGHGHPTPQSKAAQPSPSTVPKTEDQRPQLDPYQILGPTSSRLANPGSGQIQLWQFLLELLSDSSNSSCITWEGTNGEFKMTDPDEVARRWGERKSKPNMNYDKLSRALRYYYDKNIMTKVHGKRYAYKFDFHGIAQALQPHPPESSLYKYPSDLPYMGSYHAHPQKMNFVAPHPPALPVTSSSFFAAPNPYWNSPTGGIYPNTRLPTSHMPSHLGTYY
The essentials: as §1

A further assay has as its target ELF1 (Homo sapiens, UniProt P32519 1-619). An outline of the steps:
as §1

A further assay concerns the target T5, EHF (Homo sapiens, UniProt Q9NZC4 1-300).
T5 sequence: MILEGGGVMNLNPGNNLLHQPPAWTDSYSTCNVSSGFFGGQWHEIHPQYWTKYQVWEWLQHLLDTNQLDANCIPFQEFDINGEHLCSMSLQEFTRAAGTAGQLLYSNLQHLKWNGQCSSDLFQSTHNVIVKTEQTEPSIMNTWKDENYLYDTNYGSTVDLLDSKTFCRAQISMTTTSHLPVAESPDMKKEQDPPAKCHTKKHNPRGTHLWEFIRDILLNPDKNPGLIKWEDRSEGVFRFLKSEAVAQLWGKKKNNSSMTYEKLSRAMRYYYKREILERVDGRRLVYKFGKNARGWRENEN
An outline of the steps:
as §1

For the next assay, the target named is SPI1 (Homo sapiens, UniProt P17947 1-270). The essentials: as §1
The target in another assay is SPIB (Homo sapiens, UniProt Q01892 1-262). An outline of the steps: as §1
Another assay concerns the target T6, ELK3 (Homo sapiens, UniProt P41970 1-407).
T6 sequence: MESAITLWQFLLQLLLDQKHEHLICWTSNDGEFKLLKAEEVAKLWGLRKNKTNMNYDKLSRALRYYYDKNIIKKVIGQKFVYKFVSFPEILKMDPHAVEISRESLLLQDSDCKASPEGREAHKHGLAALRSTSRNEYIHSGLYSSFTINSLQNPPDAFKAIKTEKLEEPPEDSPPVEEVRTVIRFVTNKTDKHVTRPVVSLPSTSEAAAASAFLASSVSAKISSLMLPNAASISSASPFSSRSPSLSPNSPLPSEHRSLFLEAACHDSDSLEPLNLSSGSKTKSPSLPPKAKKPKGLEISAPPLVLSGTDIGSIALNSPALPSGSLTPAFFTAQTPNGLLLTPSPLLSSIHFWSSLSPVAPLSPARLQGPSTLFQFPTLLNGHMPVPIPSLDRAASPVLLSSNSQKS
An outline of the steps: as §1

Chain of ELF1 (P32519 whole entry): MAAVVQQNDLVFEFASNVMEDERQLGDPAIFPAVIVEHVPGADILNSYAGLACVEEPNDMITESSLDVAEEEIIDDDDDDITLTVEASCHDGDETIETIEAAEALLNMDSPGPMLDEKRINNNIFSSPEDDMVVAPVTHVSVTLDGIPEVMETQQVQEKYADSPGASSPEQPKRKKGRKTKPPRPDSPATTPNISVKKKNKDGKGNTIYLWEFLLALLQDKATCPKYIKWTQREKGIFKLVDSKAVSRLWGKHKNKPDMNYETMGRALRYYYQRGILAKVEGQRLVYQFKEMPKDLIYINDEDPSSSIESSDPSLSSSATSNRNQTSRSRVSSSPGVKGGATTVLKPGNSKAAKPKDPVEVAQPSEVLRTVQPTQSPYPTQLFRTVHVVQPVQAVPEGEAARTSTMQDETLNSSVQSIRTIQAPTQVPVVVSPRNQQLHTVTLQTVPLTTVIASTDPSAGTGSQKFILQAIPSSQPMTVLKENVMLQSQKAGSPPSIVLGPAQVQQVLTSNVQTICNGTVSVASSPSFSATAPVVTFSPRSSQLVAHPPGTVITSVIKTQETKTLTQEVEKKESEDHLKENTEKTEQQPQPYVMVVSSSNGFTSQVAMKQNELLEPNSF
Chain of SPIB (Q01892 whole entry): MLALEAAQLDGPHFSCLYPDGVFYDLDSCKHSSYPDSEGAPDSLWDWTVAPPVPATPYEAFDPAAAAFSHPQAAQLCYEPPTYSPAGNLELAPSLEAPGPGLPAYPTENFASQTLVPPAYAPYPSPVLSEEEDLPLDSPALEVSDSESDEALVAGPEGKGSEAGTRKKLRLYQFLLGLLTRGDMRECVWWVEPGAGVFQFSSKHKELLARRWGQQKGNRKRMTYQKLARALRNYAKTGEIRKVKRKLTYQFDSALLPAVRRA

As to TTCGAC, the binding signal was 1.52 fold enrichment (6-mer frequency, TF over GST control) in the assay with FLI1; 1.51 fold enrichment (6-mer frequency, TF over GST control) with ELK1; 1.49 fold enrichment (6-mer frequency, TF over GST control) with GABPA; 1.43 fold enrichment (6-mer frequency, TF over GST control) with ERG; 1.49 fold enrichment (6-mer frequency, TF over GST control) with ELF1; 1.41 fold enrichment (6-mer frequency, TF over GST control) with EHF. Moreover, the binding signal with SPI1 is 1.3 fold enrichment (6-mer frequency, TF over GST control); in the assay with SPIB it was 1.45 fold enrichment (6-mer frequency, TF over GST control); with ELK3 it was 1.39 fold enrichment (6-mer frequency, TF over GST control).

For the sequence AATAGT, the binding signal with FLI1 is 1.21 fold enrichment (6-mer frequency, TF over GST control); in the assay with ELK1, 1.2 fold enrichment (6-mer frequency, TF over GST control); with GABPA it was 1.2 fold enrichment (6-mer frequency, TF over GST control); with ERG it was 1.31 fold enrichment (6-mer frequency, TF over GST control); with ELF1, 1.19 fold enrichment (6-mer frequency, TF over GST control); with EHF, 1.23 fold enrichment (6-mer frequency, TF over GST control). The binding signal was 1.17 fold enrichment (6-mer frequency, TF over GST control) with SPI1; 1.22 fold enrichment (6-mer frequency, TF over GST control) with SPIB; 1.11 fold enrichment (6-mer frequency, TF over GST control) with ELK3.

CACGTT: the binding signal in the assay with FLI1 is 1.28 fold enrichment (6-mer frequency, TF over GST control); with ELK1, 1.35 fold enrichment (6-mer frequency, TF over GST control); with GABPA, 1.3 fold enrichment (6-mer frequency, TF over GST control); with ERG, 1.28 fold enrichment (6-mer frequency, TF over GST control); with ELF1, 1.29 fold enrichment (6-mer frequency, TF over GST control); with EHF, 1.24 fold enrichment (6-mer frequency, TF over GST control). In addition, the binding signal was 1.3 fold enrichment (6-mer frequency, TF over GST control) with SPI1; 1.21 fold enrichment (6-mer frequency, TF over GST control) with SPIB; 1.25 fold enrichment (6-mer frequency, TF over GST control) with ELK3.

For the sequence CCCCAA, the binding signal in the assay with FLI1 is 1.1 fold enrichment (6-mer frequency, TF over GST control); in the assay with ELK1, 1.16 fold enrichment (6-mer frequency, TF over GST control); in the assay with GABPA it was 1.16 fold enrichment (6-mer frequency, TF over GST control); with ERG, 1.18 fold enrichment (6-mer frequency, TF over GST control); with ELF1 it was 1.19 fold enrichment (6-mer frequency, TF over GST control); with EHF, 1.23 fold enrichment (6-mer frequency, TF over GST control). In addition, the binding signal with SPI1 was 1.2 fold enrichment (6-mer frequency, TF over GST control); in the assay with SPIB it was 1.07 fold enrichment (6-mer frequency, TF over GST control); with ELK3 it was 1.09 fold enrichment (6-mer frequency, TF over GST control).

Regarding CCCTTC, the binding signal with FLI1 is 1.55 fold enrichment (6-mer frequency, TF over GST control); in the assay with ELK1 it was 1.55 fold enrichment (6-mer frequency, TF over GST control); with GABPA, 1.39 fold enrichment (6-mer frequency, TF over GST control); with ERG, 1.48 fold enrichment (6-mer frequency, TF over GST control); with ELF1 it was 1.45 fold enrichment (6-mer frequency, TF over GST control); with EHF, 1.52 fold enrichment (6-mer frequency, TF over GST control). The binding signal is 1.52 fold enrichment (6-mer frequency, TF over GST control) with SPI1; 1.56 fold enrichment (6-mer frequency, TF over GST control) with SPIB; 1.44 fold enrichment (6-mer frequency, TF over GST control) with ELK3.

For the sequence AAATAA, the binding signal is 1.27 fold enrichment (6-mer frequency, TF over GST control) with FLI1; 1.32 fold enrichment (6-mer frequency, TF over GST control) with ELK1; 1.33 fold enrichment (6-mer frequency, TF over GST control) in the assay with GABPA; 1.37 fold enrichment (6-mer frequency, TF over GST control) in the assay with ERG; 1.33 fold enrichment (6-mer frequency, TF over GST control) in the assay with ELF1; 1.29 fold enrichment (6-mer frequency, TF over GST control) with EHF. In addition, the binding signal with SPI1 was 1.32 fold enrichment (6-mer frequency, TF over GST control); with SPIB, 1.39 fold enrichment (6-mer frequency, TF over GST control); in the assay with ELK3, 1.33 fold enrichment (6-mer frequency, TF over GST control).

As to TTGTAA, the binding signal with FLI1 is 1.32 fold enrichment (6-mer frequency, TF over GST control); with ELK1 it was 1.3 fold enrichment (6-mer frequency, TF over GST control); with GABPA, 1.24 fold enrichment (6-mer frequency, TF over GST control); with ERG it was 1.27 fold enrichment (6-mer frequency, TF over GST control); with ELF1, 1.34 fold enrichment (6-mer frequency, TF over GST control); in the assay with EHF, 1.34 fold enrichment (6-mer frequency, TF over GST control). In addition, the binding signal in the assay with SPI1 was 1.3 fold enrichment (6-mer frequency, TF over GST control); in the assay with SPIB, 1.22 fold enrichment (6-mer frequency, TF over GST control); with ELK3, 1.08 fold enrichment (6-mer frequency, TF over GST control).

Consider GCTTGC, for which the binding signal was 1.41 fold enrichment (6-mer frequency, TF over GST control) with FLI1; 1.28 fold enrichment (6-mer frequency, TF over GST control) with ELK1; 1.21 fold enrichment (6-mer frequency, TF over GST control) in the assay with GABPA; 1.14 fold enrichment (6-mer frequency, TF over GST control) with ERG; 1.25 fold enrichment (6-mer frequency, TF over GST control) with ELF1; 1.28 fold enrichment (6-mer frequency, TF over GST control) in the assay with EHF. Besides, the binding signal with SPI1 was 1.18 fold enrichment (6-mer frequency, TF over GST control); with SPIB, 1.24 fold enrichment (6-mer frequency, TF over GST control); with ELK3, 1.3 fold enrichment (6-mer frequency, TF over GST control).

(Values after PMC7862700, “An all-to-all approach to the identification of sequence-specific readers for epigenetic DNA modifications on cytosine”.)
